Data on 88 compounds can be found in PubChem BioAssay AID1645855 (Buhrlage Lab, Dana-Farber Cancer Institute and Novartis …, 2021).

Molecules are shown by their SMILES. The whole screen tested about 47,000 compounds, of which about 3,100 (6.6%) were called active. The sample as a whole holds a higher share of actives than the screen did. Unmarked numbers belong to inactive results. Cut-off read from the data, not from the text of the source: active = inhibition above about 30%; inactive = the rest.

The target in this test is Ubiquitin carboxyl-terminal hydrolase 17-like protein 5 (Homo sapiens) (UniProt A8MUK1). The experiment in a line: blocks human USP17 ubiquitin-rhodamine cleavage (AID 1645855). Particulars: purified USP17, Ub-rhodamine cleavage fluorescence, 3 h; at 50 µM; active compounds read high.
Sequence of Ubiquitin carboxyl-terminal hydrolase 17-like protein 5 (Homo sapiens) (A8MUK1 whole entry, looked up): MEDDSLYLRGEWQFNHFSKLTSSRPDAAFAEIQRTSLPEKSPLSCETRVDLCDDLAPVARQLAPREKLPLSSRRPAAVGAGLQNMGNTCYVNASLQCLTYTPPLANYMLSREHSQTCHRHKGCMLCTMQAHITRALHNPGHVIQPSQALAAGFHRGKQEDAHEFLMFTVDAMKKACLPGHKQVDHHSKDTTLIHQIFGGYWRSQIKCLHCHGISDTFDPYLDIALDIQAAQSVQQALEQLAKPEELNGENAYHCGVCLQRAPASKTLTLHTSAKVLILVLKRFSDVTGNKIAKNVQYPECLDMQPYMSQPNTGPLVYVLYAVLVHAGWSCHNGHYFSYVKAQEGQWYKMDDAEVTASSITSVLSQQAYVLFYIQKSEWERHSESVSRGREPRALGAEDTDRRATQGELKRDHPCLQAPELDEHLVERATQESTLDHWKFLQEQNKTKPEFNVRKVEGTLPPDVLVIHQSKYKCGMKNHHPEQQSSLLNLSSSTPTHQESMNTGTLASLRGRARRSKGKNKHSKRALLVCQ
Turning to `Cc1noc(C)c1COc1cccc(C(=O)NC(C)c2cc3ccccc3o2)c1` (stereo not drawn), the inhibition is 1.56%.

Regarding `COc1ccc(CNC(=O)c2cccc3cccnc23)cc1`, the inhibition was 40.3% (active). Take `COc1ccc(C2=Nc3ncnn3C2=NCc2ccc(F)cc2)cc1OC`: the inhibition is -4%. In the case of `Cc1cc2oc(C(=O)Nc3ccc4c(c3)NC(=O)CO4)c(C)c2cc1Cl`, the inhibition is 11.8%. On to `Cc1nc2c(c(C)c1CCC(=O)Nc1ccccc1F)c(=O)n(C)c(=O)n2C`, for which the inhibition is -0.603%. Take `COc1ccc(NS(=O)(=O)c2cc(NC(=O)/C=C/c3cccc(OC)c3)ccc2OC)cc1`: the inhibition was -3.35%. Turning to `O=C(NCC1CC1)[C@H]1C[C@@H]2CN(S(=O)(=O)c3ccccc3)C[C@H]1O2`, the inhibition is -13.7%. In the case of `Cn1cc(-c2nc(C(=O)Nc3ccc(F)cc3)cs2)c2cccnc21`, the inhibition is 59.4% (active). Consider `Cc1noc(C)c1CC(=O)N1CCN(c2ccccc2F)CC1`, for which the inhibition was 20.5%. Consider `CC(C)(C)CC(=O)N1CCc2cc(-c3csc(NC(=O)c4ccccn4)n3)ccc21`, for which the inhibition is 2.12%. On to `CCc1ccc(-n2c(=O)c3ccccc3n(CC(=O)NCCC3=CCCCC3)c2=O)cc1`, for which the inhibition is 64.3% (active). Regarding `COc1ccc(CCC(=O)Nc2ccc3nc(N4CCOCC4)cc(C)c3c2)cc1`, the inhibition is 33.3% (active). Turning to `CCOC(=O)c1cnn(-c2ncc(C(=O)OC)c(C(F)(F)F)n2)c1C(F)(F)F`, the inhibition is 3.18%.

`Cc1ccc2[nH]cc(C(C(=O)O)N3CCN(c4ccc(C(F)(F)F)cn4)CC3)c2c1` (stereo not drawn): the inhibition was -4.78%. As for `Cc1c(Cc2ccccc2)sc(NC(=O)c2cccnc2)c1C(N)=O`, the inhibition is 10.7%.

Turning to `CCS(=O)(=O)c1cccc(C(=O)Nc2c(C(N)=O)oc3ccccc23)c1`, the inhibition was 41.9% (active). With `COc1ccc(NC(=O)c2cc(CN3CCOCC3)on2)cc1`, the inhibition was -3.06%. Next, `COc1ccccc1OCCC(=O)Nc1cccc(S(=O)(=O)N(C)C)c1`: 9.63%; `O=C(c1sc(N2CCCCC2)nc1-c1ccccc1)c1c[nH]c2ccccc12`: -31.2%. Consider `CN1CC2(COc3ccccc31)CN(S(=O)(=O)c1ccc3c(c1)OCO3)CCO2` (stereo not drawn), for which the inhibition was -2.79%. As to `COc1ccc(-c2cc(C(F)F)n3ncc(C(=O)N(C)Cc4c(C)nn(C)c4C)c3n2)cc1`, the inhibition was -8.87%.

In the case of `CCCSc1nc(NCC2CCCO2)c2c3c(sc2n1)COC(C)(C)C3` (stereo not drawn), the inhibition is -37.2%. For the compound `O=C(O)c1cc(S(=O)(=O)NC2CCCc3ccccc32)ccc1O` (stereo not drawn), the inhibition is -9.75%. For the compound `COCCN1C[C@H]2COc3cc(OC)ccc3[C@H]2N(C(=O)c2ccc(F)cc2)CCC1=O`, the inhibition is 0.764%. `CC(C)C(=O)Nc1nc2cc(NS(=O)(=O)c3ccccc3)ccc2s1`: the inhibition was 4.36%. `O=C(O)COc1ccccc1C(c1c[nH]c2ccccc12)c1c[nH]c2ccccc12`: the inhibition was -15.6%. Next, `O=S(=O)(Nc1cccc(O)c1)c1ccc2oc3ccc(S(=O)(=O)Nc4cccc(O)c4)cc3c2c1`: 39.1% (active); `Cn1cc(CCNC(=O)c2cc3ccccc3[nH]2)c2cccnc21`: -17.1%.

With `Cc1ccccc1Nc1nc(N)nc(CN2CCCC2c2cccn2C)n1` (stereo not drawn), the inhibition was -130%.

For the compound `CSc1ccccc1NC(=O)c1ccc(N2CCCC2)nn1`, the inhibition was 56.7% (active).

Consider `O=C(NCCc1ccccc1)c1ccc2c(=O)n(Cc3ccco3)c(=O)n(Cc3cccc([N+](=O)[O-])c3)c2c1`, for which the inhibition was 53.8% (active).

Consider `Cc1ccc(CC(=O)N2CCN(C(=O)c3cc(-c4ccccn4)n[nH]3)CC2)cc1`, for which the inhibition was -21.8%. In the case of `CC1CCN(C(=O)CSc2ccc3nnc(-c4cccc(F)c4)n3n2)CC1` it was -2.06%. In the case of `O=C(NCc1ccccc1)c1noc2c1CCc1sccc1-2` it was 4.73%.

Turning to `O=c1c2[nH]c3ccc(Cl)cc3c2ncn1Cc1cccnc1`, the inhibition is -5.96%. As for `CCOC(=O)c1cnc2c(C(F)(F)F)cccc2c1Sc1ccc(C)cc1C`, the inhibition was 3.52%.

Regarding `CCc1cc(=O)n(CC(=O)NC2CCCC2)c(N2CCOCC2)n1`, the inhibition is 0.695%. In the case of `COc1cccc(CN2C(=O)c3ccccc3C2C(=O)NCc2ccccc2OC)c1` (stereo not drawn) it was 13.5%; in that of `O=C(Nc1ccc2oc(-c3ccccc3)nc2c1)c1cccc(-n2cnnc2)n1`, -0.426%; in that of `N#Cc1ccc(-c2csc(COc3ccccc3Cl)n2)cc1`, 35% (active). In the case of `CC(OC(=O)c1cn(-c2ccccc2)nc1-c1cccnc1)C(=O)Nc1cccc(S(=O)(=O)N(C)C)c1` (stereo not drawn), the inhibition was 41.1% (active).

Take `O=C(CSc1ncc(-c2ccc(F)cc2)[nH]1)N1CCCC1`: the inhibition was 2.63%. As for `COCCN(CCOC)S(=O)(=O)c1ccc(C(=O)Nc2sccc2C(N)=O)cc1`, the inhibition is 7.55%. In the case of `O=C(CN1CCN(c2ccccc2)CC1)c1ccccc1` it was -12.9%; in that of `Cc1nn(-c2ccc(F)cc2)c(C)c1S(=O)(=O)NCc1ccc2c(c1)OCO2`, -23%; in that of `CNC(=O)[C@@]12CCC3(CCN(C(=O)c4cc(C)on4)CC3)[C@@H]1CN(C)C2`, 3.02%. Consider `O=c1c2cnc(N3CCCCC3)nc2ccn1Cc1cccnc1`, for which the inhibition was -8.83%.

On to `O=C(O)c1c2c(nc3ccccc13)/C(=C/c1ccc(F)cc1)CCC2`, for which the inhibition was 4.5%. As for `COc1cccc(O[C@@H]2C[C@@H](NC(=O)c3ccnn3C)[C@H](N3CCCC3)[C@H]2O)c1`, the inhibition was -13.7%.

`COc1ccc(S(=O)(=O)N2CC(C(=O)NC3CCCCC3)C3(CCOCC3)C2)cc1` (stereo not drawn): the inhibition was 0.196%. Take `O=C(COc1cccc2ccc(N3CCC(Cc4ccccc4)CC3)nc12)Nc1cccc(F)c1`: the inhibition was 46.2% (active). Turning to `CCN1CCN(C2=Nc3c(Cl)cc(Cl)c4cccc2c34)CC1`, the inhibition was -158%.

For `CNc1nc(C2CCCN(C)C2)nc2c1CCN(C(=O)Cc1c[nH]c3ccccc13)C2` (stereo not drawn), the inhibition was -1.33%.

Regarding `COc1ccc(NC(=O)c2sc(N3CCOCC3)nc2-c2ccccc2)c(OC)c1`, the inhibition was 52.7% (active). Turning to `COc1ccc(CCNC(=O)Cn2c(=O)n(CC3CCC(C(=O)NC4CCCC4)CC3)c(=O)c3ccccc32)cc1OC` (stereo not drawn), the inhibition is 9.89%. For `COc1ccccc1CNC(=O)c1ccc2c(c1)CCN2C(=O)C1CC1`, the inhibition is -10.3%. With `CCCCOc1ccc(-c2nnc(-c3ccccc3Br)s2)cc1`, the inhibition was 4.93%. In the case of `COc1ccc(-c2noc(CN(C3CCCCC3)S(=O)(=O)c3ccc(OC)cc3)n2)cc1` it was 4.09%; in that of `O=C(CCc1nnc2ccc(N3CCCCC3)nn12)NCCC1=CCCCC1`, 1.2%. As to `CC1CCN(S(=O)(=O)N2CCCC(C(=O)Nc3ccccc3Cl)C2)CC1` (stereo not drawn), the inhibition is 1.17%.

For `Cn1nc(C(=O)NCCN2CCOCC2)c2c1-c1ccccc1CC2`, the inhibition is 2.07%. With `O=C(NCc1ccccc1)c1c(O)c2cnn(Cc3ccccc3)c2[nH]c1=O`, the inhibition is 33.7% (active). Regarding `CCc1nnc(NC(=O)C2CCN(C(=O)c3ccc(F)cc3)CC2)s1`, the inhibition is 5.9%.

On to `Cc1nc2ccccc2c(=O)n1CC(=O)N1CCCc2ccccc21`, for which the inhibition was 4.34%. As for `COc1ccc(NC(=O)CSc2cn(CC(=O)N3CCCC3)c3ccccc23)cc1`, the inhibition is 7.65%.

Regarding `Cc1nc(CCN2CCN(Cc3ccccc3)CCC2=O)no1`, the inhibition was 9.08%.

For `COc1ccccc1NC(=O)c1cccc(S(=O)(=O)N2CCc3ccccc32)c1`, the inhibition is -7.94%. For the compound `CN(C)C(=O)c1cccnc1-c1nc2ccccc2s1`, the inhibition is 9.06%. With `Cc1ccc(CSc2nnc(/C=C/c3ccccc3)o2)cc1`, the inhibition was 39.9% (active).

As for `Cn1c(=O)c2c(ncn2CC(=O)OCc2cccc([N+](=O)[O-])c2)n(C)c1=O`, the inhibition is -12.3%. For `Cc1ccc(S(=O)(=O)N2C(=O)CCC2C(=O)N2CCCC2)cc1C` (stereo not drawn), the inhibition is -4.46%. For the compound `COCC(=O)OCc1cc(=O)oc2cc(O)ccc12`, the inhibition was 14.9%. As for `CCCN1CCN(c2ccc(C(=O)O)cc2NS(=O)(=O)c2cc(F)ccc2F)CC1`, the inhibition was 10.4%. In the case of `CN1CC(=O)N(C2CCCNC2)Cc2c(NC3CCc4ccccc43)ncnc21` (stereo not drawn), the inhibition was 50.3% (active).

`COc1c(O)c2c(=O)cc(OC)c3c4c(OC)cc(=O)c5c(O)c(OC)c(CC(C)OC(=O)c6ccccc6)c(c(c1CC(C)OC(=O)Oc1ccc(O)cc1)c23)c54` (stereo not drawn): the inhibition was 39.4% (active). With `Cc1ccccc1CNC(=O)c1sc2ncnc(N3CCCC3)c2c1C`, the inhibition was -0.361%. As to `COc1cccc(N2CCCN(C(=O)c3ccc4nc(C)[nH]c4c3)CC2)c1`, the inhibition was -10.9%. For `CCN(CC)S(=O)(=O)c1cc(C(=O)Nc2ccc(-c3cn4ccsc4n3)cc2)ccc1Cl`, the inhibition was 16.3%.

For the compound `O=C1C(O)=C(c2ccc(O)c(O)c2)C(=O)C(O)=C1c1ccccc1`, the inhibition was 57.3% (active).

For the compound `COc1ccc(-c2nnc(-c3cccc(S(=O)(=O)N4CCCC4)c3)o2)cc1`, the inhibition is 13.3%.

Consider `C=C(NC(=O)/C(C)=C/C=C\CCCCCC(C)C)C(=O)N/C(=C/OC)C(=O)OC`, for which the inhibition is -61.8%. Next, `c1cncc(-c2nnc3n2C2(CCCCC2)Cc2ccccc2-3)c1`: -1.82%; `CC1=NS(=O)(=O)N(Cc2ccccc2)C=C1C(=O)Nc1cc(F)ccc1F`: -4.7%; `O=C(Cn1cc(S(=O)(=O)Cc2ccccc2Cl)c2ccccc21)N1CCCCCC1`: 42% (active). Consider `c1ccc(Nc2cc(CC3CCN(Cc4cnc[nH]4)CC3)ncn2)nc1`, for which the inhibition was -12.1%.

For the compound `O=C(Nc1ccc(F)cc1)C1CCCN(C(=O)c2cc(-c3ccccn3)n[nH]2)C1` (stereo not drawn), the inhibition was -40%. Next, `CCCCn1c(=O)[nH]c2c(c1=O)CCC2`: 4.26%. In the case of `Cc1nn(-c2ccccc2)c2[nH]c(=O)c(C#N)c(-c3ccco3)c12` it was -26.6%.

As usually defined, the inhibition is the relative decrease from the control value, in per cent.
